Screening results as filed in PubChem.
Shiga inhibitor – inhibitors of Shiga toxin in Vero cells. inhibition, % at 38.7 µM. hit rate 9.2% among 290,000. Vero cells, Shiga toxin protein synthesis inhibition reporter. AID 2315; in the data active = inhibition mostly above about 28%, no sharp cut-off; inactive = mostly below about 43%
Pf growth 96h – P. falciparum growth inhibition at 96 hours; P. falciparum luciferase reporter growth, 96 h; Potency, µM (top dose mostly 28.7 µM), most hits filed as inhibitors; hit rate 6.9% among 320,000
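Readout is luminescence from an integrated firefly luciferase in P. falciparum. Red cells, 2% hematocrit and 0.05% parasitemia final, were cultured with compound through two parasite generations (96 hours) at 37 C, 5% CO2.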
HCMV antiviral – human cytomegalovirus inhibition; hit rate 4.5% among 410,000; activity change, negative = inhibition, % at 57.5 µM; HFF cells, HCMV-luciferase reporter, 72 h; active compounds read low; AID 1259415; in the data active = activity change below about -60%; inconclusive = no clear call, values can overlap the other calls; inactive = above about -39%
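Steps: HFFs plated, 16 h 37C; compounds added; HCMV-luciferase added to MOI 1 PFU/cell; 72 h 37C; OneGlo reagent, 5 min room temperature; luminescence read, normalized to controls.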
Cycloheximide cs – counter-screen hit for Shiga toxin inhibitors, cycloheximide; cell reporter, cycloheximide protein synthesis inhibition counterscreen; max response, %; hit rate 12% among 300,000; AID 2314; in the data active = max response mostly above about 13%, no sharp cut-off; inactive = mostly below about 14%; also: read at 38.3 µM for the half of the compounds with a filed dose
Pf growth 48h – inhibits P. falciparum growth in the first generation, 48 h; Potency, µM (top dose mostly 28.7 µM), usual class: inhibitors; hit rate 5.9% among 310,000; P. falciparum luciferase growth in erythrocytes, 48 h
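Luciferase-expressing P. falciparum in infected erythrocytes (2% hematocrit, 0.1% parasitemia final) in RPMI 1640/0.5% Albumax were exposed to compound for 48 hours at 37 C, 5% CO2; growth read as luminescence.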
Hits are given with their value; - = inactive; ? = inconclusive; . = no result shown. This is a sample that favours compounds with a hit; in the whole collection about 20% have one here. Unless noted, calls follow the shape of the dose curve; as a rule, active = well fitted inhibition curve with a large enough effect; inconclusive = small, poorly fitted or top-dose-only effect, or another doubt; inactive = no such curve, though single readings can be large or run the other way.

SMILES	Shiga inhibitor	Pf growth 96h	HCMV antiviral	Cycloheximide cs	Pf growth 48h
Cc1ccc(Cn2nc(C)c(C(=O)NCC(c3cccs3)N3CCOCC3)c2Cl)cc1 (centres undefined)	.	?	?	.	12µM
O=C(Nc1ccn(-c2ccccc2)n1)c1ccc(S(=O)(=O)N2CCCCCC2)cc1	-	?	?	-	1µM
COc1cc(OC)c(NC(=O)C(C)n2nc(-c3ccc(C)c(C)c3)ccc2=O)cc1Cl (centres undefined)	.	.	-	.	.
Cc1ccccc1-n1c(=O)cc(NCc2ccc3c(c2)OCO3)[nH]c1=O	-	?	-	-	9.3µM
COc1ccccc1CNC(=O)C(=O)c1cn(CC(=O)N2CCCC2)c2ccccc12	62	?	-	20	?
Cc1c(Cl)cccc1NC(=O)Cn1cc2c(n1)CCCC2	.	.	-	.	.
O=C(OCc1nnc(-c2ccccc2)o1)c1ccc(CO)cc1	-	-	-	-	-
Cc1[nH]n(-c2ccccc2)c(=O)c1N=Nc1cccc(Cl)c1	-	-	-	-	-
COC(=O)c1cc(S(=O)(=O)N2CCCCC2)c[nH]1	-	?	-	-	-
Cc1ccc(NC(=O)Cc2cn(C)c3ccccc23)cc1F	-	-	-	-	?
NC(=O)c1ccccc1NC(=O)CCCc1ccccc1	.	-	-	20	-
O=C(NNC(=O)OCc1ccccc1)OCc1ccccc1	.	.	-98.9	.	.
COc1ccccc1C(=O)Nc1cc2ccccc2oc1=O	43	-	.	19	.
COc1ccc(NC(=O)c2cc3ccccc3oc2=O)c(OC)c1	133	?	-	51	?
COCCNC(=O)C1CC(c2cccc([N+](=O)[O-])c2)=NO1 (centres undefined)	-	-	-	-	-
CCCN(CCC)C(=O)Cn1c(=O)n(CCCCC(=O)NCc2ccco2)c(=O)c2ccccc21	-	12µM	-	-	.
O=C(Nc1cccc2ncccc12)c1cccnc1	-	.	-	-	-
C=CC[C@@H](CC(=O)N[C@@H](CO)Cc1ccccc1)C(=O)NC[C@H](OC(=O)[C@@H](CC=C)Cc1ccc(F)cc1)c1ccccc1	.	.	-64.0	.	.
O=C(NCC1CCCCC1)c1cccnc1	-	?	-	-	-
C/C(N)=C(/C#N)C(=O)CSc1nnc(SCc2ccc(Cl)cc2)s1	-	-	-64	-	-
CS(=O)(=O)N1N=C(c2ccccc2)CC1c1cccs1 (centres undefined)	-	?	-	-	-
CCOC(=O)/C=C/C(=O)Nc1ccccc1-c1ccccc1NC(=O)/C=C/C(=O)OCC	-	?	-98	33	4.7µM
Cc1ccc(N=C(NO)c2nonc2N)cc1	95.3	.	-	46.4	?
Cn1c(=O)c2c(nc(SCC(=O)OCc3ccccc3)n2C)n(C)c1=O	-	.	-	-	-
CN(C(=O)C1CCOC1)c1nnc(-c2cnccn2)s1 (centres undefined)	-	?	-	16.3	.
SMILES	Shiga inhibitor	Pf growth 96h	HCMV antiviral	Cycloheximide cs	Pf growth 48h
COc1cc(OC)cc(C(=O)N2CCN(C(=O)c3cccs3)CC2)c1	-	-	-	-	-
Cc1cccn2c(=O)nc(SCC(=O)NC3CCCC3)nc12	.	-	-	.	-
O=C1C(Nc2ccccc2)=C(NS(=O)(=O)c2ccccc2)C(=O)c2ccccc21	-	4.15µM	?	-	10.4µM
COc1ccccc1/C=C/c1ccc2cccc(O)c2n1	82.3	-	-	40.1	-
Cc1c(C(=O)N/N=C/c2cccs2)nnn1-c1nonc1N	52	-	-	-	-
CCOC(=O)C1=C(COC(=O)c2cccnc2Cl)NC(=O)NC1C (centres undefined)	.	-	-	.	-
CCOC(=O)c1noc2ncnc(Nc3cccc(OC)c3)c12	.	.	-	.	.
CN1OC[C@@H]2CN(C(=O)CCc3ccccc3)[C@H](c3cccc(-c4ccccc4)c3)C[C@@H]21	.	.	-	.	.
CC(NC(=O)c1cccs1)C(S)c1ccccc1 (centres undefined)	-	?	-	-	-
Cc1cc(C)cc(NC(=O)Nc2ccc(N3CCCCC3)cc2)c1	-	-	-	38	-
CC(C)(C)OC(=O)N/N=C\c1cccnc1	-	-	-	-	-
N=c1c(C(=O)NCc2ccc(F)cc2)cc2c(=O)n3ccccc3nc2n1CCCN1CCOCC1	-	2.6µM	?	-	1.7µM
CN(C)c1ccc(C(=O)NC2(N3CCC3=O)CCCC2)cc1	-	?	-	22	-
Cc1cc(C)c(S(=O)(=O)c2ccccc2)c(OC(=O)c2c(F)cccc2F)n1	-	-	-	-	-
CN(C)c1ccc(/C=N/Nc2nncc3ccccc23)cc1	108.5	-	-	28.4	-
O=C(CCc1ccccc1)Nc1ccccc1[N+](=O)[O-]	54	?	-	26	-
Cc1ccc(Cl)cc1-n1ncc2c(Nc3cccc(C)c3C)ncnc21	.	.	-	.	.
N#CC1=C2N=C(N)c3ccccc3N2C2=C(C(=O)CCC2)C1c1ccc(Cl)cc1 (centres undefined)	-	-	-91	-	?
Cc1ccc(CNC(=O)c2ccc(CS(=O)(=O)Cc3ccc(F)cc3)o2)cc1	.	.	-	.	.
Cc1cc(C)cc(Nc2cc(C(=O)NCc3ccccc3)c3ccccc3n2)c1	.	.	-	.	.
O=C(Nc1nc(-c2ccc(F)c(F)c2)cs1)Nc1ccc(F)cc1F	-	-	?	-	-
O=c1c2ccccc2[nH]c(=S)n1CCCN1CCN(C2CCCCC2)CC1	-	.	-	-	13µM
CC(=O)n1cc([C@H]2C=C(C(=O)Nc3ccccc3)O[C@@H](OCc3ccc(CO)cc3)C2)c2ccccc21	-	12µM	.	-	8.3µM
CSc1nc(-c2ccc(Cl)cc2)nn1S(=O)(=O)c1ccccc1	-	-	-	-	-
COc1cccc(-n2ccnc2SCC(=O)Nc2cccc3ccccc23)c1	.	.	-	.	.
SMILES	Shiga inhibitor	Pf growth 96h	HCMV antiviral	Cycloheximide cs	Pf growth 48h
NC(CC(=O)O)c1ccc(Br)cc1 (centres undefined)	-	9.3µM	-	-	-
CC(C(=O)Nc1ccccc1-c1ccccc1)N1CCCCC1 (centres undefined)	-	?	-	-	.
O=c1c(-c2ccc3c(c2)OCCO3)coc2c(CN3CCOCC3)c(O)ccc12	32.9	11.7µM	-	39.1	-
Cc1cccc(NC(=S)NC2CCCC2)n1	-	-	-	-	-
O=C(CSc1ncccn1)n1c2c(c3ccccc31)CCCC2	52	-	?	33	-
CC(=O)c1sc(-c2ccccc2)cc1N	-	-	-	-	-
Cc1cccc(NC(=O)Nc2ccc([N+](=O)[O-])cc2)n1	-	-	-62	-	-
Cc1ccc(C(=O)Nc2ccc(S(=O)(=O)N3CCc4ccccc4C3)cc2)o1	-	.	-	-	13.1µM
COc1ccc(NC(=O)c2oc3ccc(S(=O)(=O)N4CCCCC4)cc3c2C)cc1	.	.	-	.	.
CCCSc1nc2c(c(=O)[nH]1)C(c1ccc(O)c(OCC)c1)CC(=O)N2 (centres undefined)	.	.	-	.	.
Cc1ccc(-n2ncc(C#N)c2N)cc1	-	-	-	-	-
